# PubChem BioAssay
# “And” between values parts separate entries of the source, which are not always exact repeats. Identical values can stand only once. Inconclusive results are not listed. The source made the active and inactive calls.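 How the source made its calls: active means GFP signal, as percent of the solvent control, above the screen mean plus 3 SD, about 149; inconclusive means no reading because the compound's own fluorescence upset strain identification; inactive means the rest.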 Peptide text beside a SMILES is read from it.
# Experiment: modulators of LAP4-GFP expression in yeast, primary screen, S. cerevisiae, multiplex flow cytometry (AID 1873)
# Details: 3 h, at 10 µM, active compounds read high
row,SMILES,GFP response vs DMSO
1,CC(C)(C)OC(=O)N1CC(O)CC1C(=O)OCC(=O)c1ccc(Cl)cc1 (centres undefined),90.7% (inactive)
2,O=C(O)c1ccc(OCCn2ccnc2)cc1,93.7% (inactive)
3,CCOc1ccc2ccccc2c1CNc1nnnn1C,94% (inactive)
4,COc1ccccc1N1C(=O)C2CC(C)=C(C)CC2C1=O (centres undefined),85.2% (inactive)
5,Cc1coc2c1c(C)cc1oc(=O)c(Cc3ccccc3)c(C)c12,93.7% (inactive)
6,COc1cc2c3c(c1)C(C)CC(C)(C)N3C(=O)C2=O (centres undefined),79.2% (inactive)
7,NS(=O)(=O)c1cc2c(cc1Cl)NCNS2(=O)=O,132% (inactive)
8,O=C(O)C1Cc2ccccc2CN1S(=O)(=O)c1ccccc1 (centres undefined),118% (inactive)
9,COc1cccc(C2CC(=O)C3=C(C2)Nc2ccccc2N(C(=O)CCC(=O)O)C3c2ccc(F)cc2)c1 (centres undefined),89.1% (inactive)
10,CCC(C(=O)Nc1ccc2c(c1)OCCO2)c1ccccc1 (centres undefined),113% (inactive)
11,COc1ccc(C2C(C(=O)c3ccco3)=C(O)C(=O)N2CC2CCCO2)cc1 (centres undefined),99.3% (inactive)
12,C=CCNC(=O)c1ccc(-c2cccc([N+](=O)[O-])c2)o1,107% (inactive)
13,CC12CCC(C(=O)N(CCC#N)CCC#N)(CC1=O)C2(C)C (centres undefined),113% (inactive)
14,CC(=O)c1c(C)c(C)c2n1CCn1c(C)ccc1-2,121% (inactive)
15,COc1cc2cc(C)nc(Cc3cccc4ccccc34)c2cc1OC,82.3% (inactive)
16,Cc1oc2cc(O)cc(O)c2c(=O)c1-c1ccc2c(c1)OCCCO2,128% (inactive)
17,O=CNC1CCCc2c1[nH]c1ccc(Cl)cc21 (centres undefined),89.4% (inactive)
18,COc1ccc2cc(C3(C)NC(=O)NC3=O)ccc2c1 (centres undefined),117% (inactive)
19,CC1(C)CC(=O)c2c(nc3ccccc3c2N)C1,104% (inactive)
20,Cc1ccccc1C(=O)Oc1ccc(Sc2ccc(O)cc2)cc1,113% (inactive)

row,SMILES,GFP response vs DMSO
1,O=C(NC1CC1)C1CCN(C2CCN(C(=O)Cc3ccc(F)cc3)CC2)CC1,84.7% (inactive)
2,CCc1cc(/C(Cc2ccccn2)=N\O)c(O)cc1O,83.7% (inactive)
3,CC(=O)NC(CC(C)C)C(=O)NC(Cc1ccccc1)C(N)=O (stereo not drawn) (Ac-Leu-Phe-NH2; configuration not given here),111% (inactive)
4,CN(C)c1ccc(C(CN)c2c[nH]c3ccccc23)cc1 (centres undefined),108% (inactive)
5,CCn1cc(C(=O)O)c(=O)c2ccc(C)nc21,93.7% (inactive)
6,CN1[C@@H]2CC(OC(=O)[C@H](CO)c3ccccc3)C[C@H]1[C@@H]1O[C@@H]12 (some centres undefined),109% (inactive) and 117% (inactive)
7,CCOc1cc2c3c(c1)C(C)=CC(C)(C)N3C(=O)C2=O,108% (inactive)
8,Cc1ccc(C)c(OCCCC(C)(C)C(=O)O)c1,122% (inactive)
9,CC1(C)C(=O)OC(C(=O)c2ccc(Cl)cc2)C(C)(C)C1=O (centres undefined),97.3% (inactive)
10,CC1(CC(=O)Nc2ccccc2)NC(=S)N(c2ccccc2)N1 (centres undefined),134% (inactive)
11,COc1cc2c(cc1OC)C(C)=NC1(CCCCC1)C2,106% (inactive)
12,Cc1occc(=O)c1O,71% (inactive)
13,COC1CCN(Cc2cn(Cc3ccccc3)nc2-c2cc3ccccc3o2)CC1,89.4% (inactive)
14,COc1cccc2c(O)cc(=O)n(C)c12,116% (inactive)
15,CCN1C(=O)C(CC(=O)Nc2ccc(F)cc2)N(Cc2ccco2)C1=S (centres undefined),106% (inactive)
16,O=C(Cc1ccccc1[N+](=O)[O-])NCc1ccncc1,97.4% (inactive)
17,O=C1CC2(CCCC2)CC(=O)N1CCCCN1CCN(c2ncccn2)CC1,91.4% (inactive)
18,CCC(=O)c1ccc(OCc2ccc(C(=O)OC)cc2)cc1,112% (inactive)
19,COc1cccc(NC(=O)C2CC(=O)OC23CCOC(C)(C)C3)c1 (centres undefined),80.9% (inactive)
